PubChem BioAssay AID1159580 (chemical genetic matrix, 2015)
Among all 5,500 compounds or so, about 2,000 (36%) were called active. About 18% were inconclusive and are not listed. Rule as the data show it: active = normalized growth mostly below about 0.91 (no sharp cut-off); inconclusive = no clear call, values can overlap the other calls; inactive = mostly above about 0.92. This is one part of the list.

Experiment: chemical genetic growth profiling, strain panel (AID 1159580);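 also: tested at 20 µM; growth read once vehicle control cultures reached saturation at 30 °C; 1 = growth at the plate median or of vehicle wells; lower values mean less growth of the strain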
Details: growth OD
[1] = S. cerevisiae deletion strains, locus YAL013W, strain DEP1, hits give low values
[2] = S. cerevisiae deletion strains, locus YBR229C, strain ROT2, hits give low values
[3] = S. cerevisiae deletion strains, locus YDL101C, strain DUN1, hits give low values
[4] = S. cerevisiae deletion strains, locus YDR150W, strain NUM1, hits give low values
[5] = S. cerevisiae deletion strains, locus YEL061C, strain CIN8, hits give low values
[6] = S. cerevisiae deletion strains, locus YGR078C, strain PAC10, hits give low values
[7] = S. cerevisiae deletion strains, locus YHR030C, strain SLT2, hits give low values
[8] = S. cerevisiae deletion strains, locus YHR087W, strain rtc3, hits give low values
[9] = S. cerevisiae deletion strains, locus YJR043C, strain POL32, hits give low values
[10] = S. cerevisiae deletion strains, locus YJR075W, strain HOC1, hits give low values
[11] = S. cerevisiae deletion strains, locus YLR039C, strain RIC1, hits give low values
[12] = S. cerevisiae deletion strains, locus YLR058C, strain SHM2 (second series), hits give low values
[13] = S. cerevisiae deletion strains, locus YLR085C, strain ARP6, hits give low values
[14] = S. cerevisiae deletion strains, locus YLR262C, strain YPT6, hits give low values
[15] = S. cerevisiae deletion strains, locus YML094W, strain GIM5, hits give low values
[16] = S. cerevisiae deletion strains, locus YMR219W, strain ESC1, hits give low values
[17] = S. cerevisiae deletion strains, locus YMR263W, strain SAP30, hits give low values
[18] = S. cerevisiae deletion strains, locus YNL153C, strain GIM3, hits give low values
[19] = S. cerevisiae deletion strains, locus YNL298W, strain CLA4 (second series), hits give low values
[20] = S. cerevisiae deletion strains, locus YNL322C, strain KRE1, hits give low values
[21] = S. cerevisiae deletion strains, locus YNR030W, strain Alg12, hits give low values
[22] = S. cerevisiae deletion strains, locus YPL055C, strain LGE1, hits give low values
[23] = S. cerevisiae deletion strains, locus YPL241C, strain CIN2, hits give low values
[24] = S. cerevisiae deletion strains, locus YPR135W, strain CTF4, hits give low values

Measured: normalized growth

N#Cc1ccc(Oc2ccc(Cl)cc2)nc1
inactive: [1] 1.04 | [2] 0.975 | [3] 0.944 | S. cerevisiae deletion strains, locus YDL134C, strain PPH21, hits give low values 0.985 | [4] 1.01 | [5] 0.977 | [6] 1 | S. cerevisiae deletion strains, locus YGR229C, strain SMI1, hits give low values 0.987 | [7] 0.86 | [8] 0.992 | [9] 0.984 | [10] 0.968 | [11] 1.09 | [12] 0.966 | [13] 1.05 | [14] 1.05 | [15] 1.03 | [16] 0.971 | [17] 1.02 | [18] 0.986 | [19] 0.977 | [20] 0.98 | [21] 1.02 | S. cerevisiae deletion strains, locus YOL006C, strain TOP1, hits give low values 0.903 | [22] 1.14 | [23] 0.886 | [24] 1.2

NC(=S)c1ccc(Oc2ccc(Cl)cc2)nc1
active: [1] 0.064 | [2] 0.0587 | [3] 0.0679 | [4] 0.0611 | [5] 0.0551 | [6] 0.0731 | [7] 0.0713 | [8] 0.0597 | S. cerevisiae deletion strains, locus YJL187C, strain SWE1, hits give low values 0.0568 | [9] 0.0583 | [10] 0.0782 | [11] 0.0764 | [12] 0.0563 | [13] 0.0896 | [14] 0.0758 | [15] 0.0624 | [16] 0.0569 | [17] 0.0585 | S. cerevisiae deletion strains, locus YMR307W, strain GAS1, hits give low values 0.112 | [18] 0.0622 | [19] 0.0667 | [20] 0.0647 | [21] 0.0581 | [22] 0.0942 | [23] 0.0912 | [24] 0.194 | S. cerevisiae strains, strain wild type, hits give low values 0.0499
